Screening data: PubChem BioAssay, University of Kansas High Throughput Screening Laboratory
mHTT CaM bind: disrupts binding of mutant huntingtin to calmodulin; P42858; AlphaScreen His-mHTT/GST-CaM binding, luminescence; inhibition, % at 15 µM; hit rate 3.6% among 190,000;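 further: 0% = both proteins with DMSO and 100% = one protein alone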
Pf apPOL inh: Pf-apPOL DNA polymerase inhibition; Recombinant Pf-apPOL, molecular beacon fluorescence, 1.5 h; inhibition, % at 10 µM; hit rate 0.25% among 210,000; AID 1794808
* marks the source's active call; other numbers are inactive results; nt = not tested or not shown; ! = not active in a repeat. Sampled rows, rich in hits. Any-hit rate of the full collection: about 3.6%. No stated cut-off is given here; in the data, active means inhibition above about 50%; inactive means the rest.

SMILES	mHTT CaM bind	Pf apPOL inh
O=C(c1ccsc1)N1CC(c2nc(-c3cccc(Cl)c3)no2)C1	-4.5	0.6
COc1cc2c(cc1OC)C(SC)=NC(C)(C)C2	-1.0	94.9*!
CCc1ccc2nc(N3CCC(C(=O)NCCCN(CC)CC)CC3)sc2c1	9.0	-8.3
COc1ccc(C(=O)CC(=O)c2ccc(OC)cc2)cc1	27.5	0.0
O=C1NN(c2cccc(Br)c2)C(=O)/C1=C/c1ccc(O)cc1	26.0	1.3
COc1ccc(Cl)cc1NC(=O)C(Cc1ccccc1)NS(=O)(=O)c1cccs1 (configuration not stated)	1.0	-2.7
COc1ccc(OC)c(/C=C2\N=C(c3ccc(Cl)c([N+](=O)[O-])c3)OC2=O)c1	68.0*	-3.0
COc1ccc(C2/C=C\CN(C(=O)Oc3ccc(C(F)(F)F)cc3)CC(=O)N2Cc2ccc(F)cc2)cc1 (configuration not stated)	79.4*	-0.7
COc1cccc(C2=NN(C(=O)CN3CCOCC3)C(c3ccccc3F)C2)c1 (configuration not stated)	29.3	0.3
CC1(C)Cc2c(sc3nc(SCC(=O)O)n(-c4ccccc4)c(=O)c23)CO1	-1.2	3.0
O=C(c1cc(C(F)(F)F)cc(C(F)(F)F)c1)c1ccccc1C(=O)N1CCOCC1	nt	-1.7
COc1cc(O)c(C(CCN2CCN(c3ccccc3)CC2)c2cc(OC)c(OC)c(OC)c2)c(OC)c1 (configuration not stated)	100.5*	-5.1
COc1ccc(OC)c(C=C2Oc3c(ccc4c3CN(Cc3ccco3)CO4)C2=O)c1	15.9	-7.6
CC1CCC(C(C)C)C(OCC(O)CN2CCN(Cc3ccccc3)CC2)C1 (configuration not stated)	20.7	-0.5
CCOc1ccc(/C=C2\C(=O)Nc3ccc(Cl)cc32)cc1	25.0	-4.1
CCC(C)(Nc1ccc(N(C)C)cc1)c1nnnn1-c1c(C)cccc1C (configuration not stated)	55.0*	1.9
O=C(c1cccs1)N1CCC2(C1)NCc1ccccc1NC2=NC1CCCC1 (configuration not stated)	12.5	-3.7
Cc1ccc(C(C)C)cc1OCC(=O)NN	-1.2	0.2
Cc1ccccc1CS(=O)(=O)CCC(=O)NCCN1C(C)CCCC1C (configuration not stated)	-5.0	-12.8
COc1ccc(OC)c(C=C2Oc3c(ccc4c3CN(Cc3ccccn3)CO4)C2=O)c1	100.1*	47.2
CCOc1ccc(/C=C2\C(=O)Nc3ccc(Br)cc32)cc1	40.0	-7.9
COc1ccc(C(=O)C[n+]2cnn(CC(=O)c3ccc(C)cc3)c2)cc1	-2.0	3.8
COc1ccc(OC)c(Nc2ncc3c(n2)CCN(Cc2cccc(F)c2F)C3)c1	16.6	-1.6
CCOc1ccc2nc(C)cc(Nc3ccc(OCc4ccccc4Cl)cc3)c2c1	98.1*	-2.4
CCc1ccccc1NC(=O)N1CCc2cn(CCOC)c3cccc(c23)C1	14.5	-4.4
SMILES	mHTT CaM bind	Pf apPOL inh
O=S(=O)(c1ccccc1)N1CCC(n2c(-c3ccco3)nc3cccnc32)C1 (configuration not stated)	3.4	2.1
O=C(CCc1ccccc1)N1CCC(Nc2cccnc2)C1 (configuration not stated)	-3.8	-5.1
Cc1cc2c3c(c1)c(O)c(-c1ccccc1)c(=O)n3CCC2	nt	-4.7
OCCNCCOc1ccc(Cl)cc1	-5.9	76.9*
COc1cccc(-c2nn(CC(=O)N3CCc4ccccc43)c(=O)c3nc(C)sc23)c1	-2.0	-5.2
Cc1cccc(-n2nc(C3CC3)c(C(=O)N3CCN(C)CC3)c2C(C)C)c1	33.1	-10.5
CCOc1ccc(N2COc3ccc(F)cc3C2)cc1	59.0*	1.7
Cc1ccc(NC(=O)CCCn2nc([N+](=O)[O-])c(Br)c2C)cc1	0.0	-5.5
COc1ccccc1CC(=O)N1CCN(c2ccccn2)CC1	-0.6	-5.0
Oc1ccc(Br)cc1C=Nc1c(-c2ccco2)nc2ccccn12	62.0*	-5.1
O=C1CCC(=O)N1c1ccc(CSc2nc3ccccc3[nH]2)cc1	-3.5	-11.2
N#CC1=C(N)Oc2c(oc(CO)cc2=O)C1c1cccc(Cl)c1 (configuration not stated)	-1.0	1.9
O=C(c1cccs1)N1CCCC(c2ccnc(-c3ccccc3)n2)C1 (configuration not stated)	95.3*	-6.5
O=c1cc(-c2ccccc2)[nH][nH]1	100.1*	-6.1
CSc1ccccc1NC(=O)C(c1ccccc1)c1ccccc1	-26.4	-6.8
Cc1ncc(CO)c2cc(C(=O)Nc3ccccc3Cl)c(=N)oc12	1.0	-0.7
O=S(=O)(Nc1ccccn1)c1ccc2[nH]c3c(c2c1)CCCCC3	2.1	-1.6
COc1ccc(CNC(=O)c2cnn3c(C)c(Cc4cccc(Cl)c4)c(C)nc23)cc1	5.0	-6.2
COc1ccc(-n2c(CCC(=O)O)ccc2-c2cccs2)c(OC)c1	55.0*	7.9
O=C(CCc1nnc(-c2ccccc2F)[nH]c1=O)NC1CCCCC1	5.7	-2.1
O=C1c2cccc(Cl)c2C(=O)c2c1cccc2N1CCOCC1	88.0*	9.7
Oc1ccc(C2=Nn3c(nnc3-c3cccc(F)c3)SC2)cc1O	39.0	-1.1
N#Cc1ccccc1S(=O)(=O)N1CCC(Oc2ccc(-n3cnnn3)cc2)CC1	-3.1	-11.0
CCOCC(=O)N1CCC(O)(c2ccccc2)C(N2CCCC2)C1 (configuration not stated)	7.6	2.8
CCN(CC)c1ccc2cc(C(N)=O)c(=Nc3ccccc3C)oc2c1	54.0*	2.1
SMILES	mHTT CaM bind	Pf apPOL inh
COc1cccc(CNC(=O)c2nc(-c3ccc(C)cc3)n3c2CCCCC3)c1	74.4*	3.4
COc1cc(Br)c(/C=C(\C#N)c2nc3ccccc3[nH]2)cc1OC	53.0*	-2.1
CCNC(=O)C1Cc2ccc(OC)cc2N2CCN(Cc3ccc(F)cc3)CC12 (configuration not stated)	41.5	-5.2
COc1cccc2c1OC(c1ccc(F)c(F)c1)N1N=C(c3ccco3)CC21 (configuration not stated)	14.0	-18.0
OC(COCC12CC3CC(CC(C3)C1)C2)CN1CCN(c2ccccc2F)CC1 (configuration not stated)	32.6	-4.1
CCOc1ccc(S(=O)(=O)n2nnc3ccccc32)cc1C(C)(C)C	-4.4	-7.0
C=CCn1c(=O)c(C(=O)NCCCO)c(O)c2ccccc21	-3.8	-2.2
COc1ccccc1NC(=O)c1c(NCc2cccnc2)sc2c1CCCC2	71.0*	-22.5
Cc1ccc(NC(=O)C2CCCN(c3nnc4ccc(Cl)cn34)C2)c(F)c1 (configuration not stated)	11.7	0.1
Cn1c(C(=O)N2CCOCC2)cc2c1CCN(Cc1ccccc1)C2	1.4	-1.2
CC(C)C1C(=O)N(Cc2cn(CCC3OCCCO3)nn2)CCS(=O)(=O)N1Cc1ccc(-c2ccc(Cl)cc2)cc1 (configuration not stated)	44.4	-18.7
CC(=O)Nc1ccc(S(=O)(=O)Nc2ccc(Cl)cc2C)cc1	1.6	-1.4
